Measured values: PubChem BioAssay

What was measured:
[1] = test system: Human papillomavirus type 1a protein E7 (residues 44-93); test: small molecules binding HPV E7 44-93 – biochemical, small-molecule microarray, residues 44-93, 635 nm fluorescence, primary screen (AID 1108); settings: fluorescence 635 nm, higher = more signal;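 note: E7 fragment applied at 1 µg/mL in TBST for 1 h at 4 C; score combines spot fluorescence with its signal to noise ratio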
[2] = hepatitis C replication reporter changes, two-sided – Huh7 cells, luciferase reporter, HCV replication inhibitor project, primary screen (AID 1109); settings: Huh7 HCV replicon luciferase reporter, 48 h; higher = more signal;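 note: huh7 hepatoma cells harbouring a luciferase neomycin HCV replicon reporter; luciferase luminescence as measure of HCV replicon replication; test concentration not given here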
[3] = target: Left-right determination factor 2 (Homo sapiens) (UniProt O00292); test: small molecules binding LEFTY2 protein – biochemical, small-molecule microarray, 635 nm fluorescence scan, primary screen (AID 1110); settings: higher = more signal
Sequence of Left-right determination factor 2 (Homo sapiens) (O00292 whole entry, looked up): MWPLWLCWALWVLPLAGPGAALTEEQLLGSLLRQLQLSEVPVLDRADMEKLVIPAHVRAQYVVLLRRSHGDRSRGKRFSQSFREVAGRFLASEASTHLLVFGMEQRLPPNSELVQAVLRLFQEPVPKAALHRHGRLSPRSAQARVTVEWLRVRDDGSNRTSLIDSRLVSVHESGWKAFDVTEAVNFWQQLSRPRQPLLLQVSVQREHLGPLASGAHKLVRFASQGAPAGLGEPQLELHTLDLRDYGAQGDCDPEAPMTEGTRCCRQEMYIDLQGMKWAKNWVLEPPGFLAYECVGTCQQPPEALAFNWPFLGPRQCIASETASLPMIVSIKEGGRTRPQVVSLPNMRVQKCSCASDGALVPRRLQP

[4] = target: Calmodulin-1 (Homo sapiens) (UniProt P0DP23); test: small molecules binding calmodulin-1 with EGTA – biochemical, small-molecule microarray, Cy5-labelled CALM1, profiling panel (AID 1111); settings: Cy5-CALM1 binding fluorescence, higher = more signal;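 note: labelled calmodulin applied in Tris saline Tween buffer holding calcium plus EGTA and DTT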
[5] = target: Calmodulin-1 (Homo sapiens) (UniProt P0DP23); test: small molecules binding Ca-loaded calmodulin-1 – biochemical, small-molecule microarray, Cy5-labelled CALM1, plus calcium, artefact control for SMM control-protein annotation, profiling panel (AID 1112); settings: Cy5-CALM1 binding fluorescence, higher = more signal;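 note: score merges spot fluorescence with signal to noise from triplicate slides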
[6] = probe aWnt5a binding to arrayed compounds – biochemical, biotinylated probe, 635/667 nm fluorescence, primary screen (AID 1113); settings: small-molecule microarray, higher = more signal;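 note: score merges 667 nm fluorescence intensity with signal-to-noise per printed feature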
[7] = probe aShh binding to arrayed compounds – biochemical, biotinylated probe, 635/667 nm fluorescence, primary screen (AID 1114); settings: small-molecule microarray, higher = more signal;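 note: probe is biotin-labelled aShh protein from a stem cell growth factor screen; measures binding of labelled protein to compounds printed on the slide; score merges feature fluorescence at 667 nm with signal-to-noise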
[8] = probe aNog binding to arrayed compounds – biochemical, biotinylated probe, 635/667 nm fluorescence, primary screen (AID 1115); settings: small-molecule microarray, higher = more signal;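 note: probe is biotinylated aNog protein used at 0.15 µg/mL for 1 h at 4 C; z-score combines 667 nm fluorescence of each spot with its signal to noise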
[9] = target: Torsin-1A-interacting protein 1 (Homo sapiens) (UniProt Q5JTV8); test: compound microarray binding of lysate hLAP1 – cell lysate, small-molecule microarray, COS7 lysate, 635/667 nm fluorescence, primary screen (AID 1116); settings: 635 nm fluorescence, higher = more signal
Sequence of Torsin-1A-interacting protein 1 (Homo sapiens) (Q5JTV8 whole entry, looked up): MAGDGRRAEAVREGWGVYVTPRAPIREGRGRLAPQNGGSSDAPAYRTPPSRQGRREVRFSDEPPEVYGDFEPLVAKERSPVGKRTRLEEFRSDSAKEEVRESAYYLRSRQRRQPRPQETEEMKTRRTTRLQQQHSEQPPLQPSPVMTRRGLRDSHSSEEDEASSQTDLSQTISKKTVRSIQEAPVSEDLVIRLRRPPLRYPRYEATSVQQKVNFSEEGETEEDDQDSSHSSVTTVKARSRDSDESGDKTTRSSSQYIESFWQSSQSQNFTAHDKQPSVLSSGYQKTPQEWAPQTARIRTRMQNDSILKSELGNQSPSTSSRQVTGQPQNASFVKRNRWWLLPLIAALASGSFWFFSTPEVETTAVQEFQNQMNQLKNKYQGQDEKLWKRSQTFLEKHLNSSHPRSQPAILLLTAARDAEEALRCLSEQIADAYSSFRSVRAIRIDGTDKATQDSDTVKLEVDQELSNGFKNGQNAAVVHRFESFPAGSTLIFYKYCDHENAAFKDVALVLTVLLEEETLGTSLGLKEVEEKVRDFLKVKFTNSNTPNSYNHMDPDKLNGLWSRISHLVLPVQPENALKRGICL

[10] = target: Alpha-bungarotoxin (Bungarus multicinctus) (UniProt P60615); test: compounds binding labelled alpha-BTX control protein – biochemical, small-molecule microarray, Alexa647 label, 635/667 nm fluorescence, artefact control for SMM control protein annotation, profiling panel (AID 1117); settings: alpha-BTX-A647 binding fluorescence, higher = more signal
Sequence of Alpha-bungarotoxin (Bungarus multicinctus) (P60615 whole entry, looked up): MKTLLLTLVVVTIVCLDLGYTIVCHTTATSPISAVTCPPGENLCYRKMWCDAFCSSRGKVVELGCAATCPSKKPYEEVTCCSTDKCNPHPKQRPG

CCOC(=O)C1=CCC(c2ccc(F)cc2)N(S(=O)(=O)c2ccc(C)cc2)C1 (stereo not given)
composite z-score [1]: 0.683
z-score [2]: -1.81
composite z-score [3]: 0.105
composite z-score [4]: 0.0017
composite z-score [5]: 0.0535
composite z-score [6]: -0.184
composite z-score [7]: -0.167
composite z-score [8]: -0.494
composite z-score [9]: 0.612
composite z-score [10]: 0.25

[N-]=[N+]=Nc1ccccc1C[C@]1(C(=O)NCC(O)CO)N=C(c2ccc(OCCCO)cc2)O[C@H]1c1ccccc1 (stereo not given in full)
composite z-score [1]: 1.45
z-score [2]: -0.962
composite z-score [3]: -1.32
composite z-score [4]: 1.89
composite z-score [5]: 0.496
composite z-score [6]: -0.0924
composite z-score [7]: -0.0709
composite z-score [8]: -0.492
composite z-score [9]: 0.954
composite z-score [10]: 0.903

C#CCNCc1ccccc1
composite z-score [1]: 0.297
z-score [2]: 0.141
composite z-score [3]: 0.689
composite z-score [4]: -0.389
composite z-score [5]: -0.163
composite z-score [6]: -0.213
composite z-score [7]: -0.291
composite z-score [8]: -0.213
composite z-score [9]: 0.195
composite z-score [10]: 0.34

COC(=O)[C@]1(CCC(=O)OC(C)(C)C)N=C(c2ccc(OCCCO)cc2)O[C@@H]1c1ccccc1
composite z-score [1]: 0.529
z-score [2]: -2.73
composite z-score [3]: -1.45
composite z-score [4]: -0.221
composite z-score [5]: 0.271
composite z-score [6]: -0.0405
composite z-score [7]: 0.04
composite z-score [8]: 1.24
composite z-score [9]: 1.79
composite z-score [10]: 1.29

O=C1N(CCS(=O)(=O)c2ccccc2)c2ccccc2[C@@H]2OC(c3ccc(OCCCO)cc3)=N[C@]12Cc1ccccc1
composite z-score [1]: 1.34
z-score [2]: -1.94
composite z-score [3]: 0.248
composite z-score [4]: 0.835
composite z-score [5]: -0.387
composite z-score [6]: -0.124
composite z-score [7]: -0.24
composite z-score [8]: -0.12
composite z-score [9]: 0.309
composite z-score [10]: 1.32

COc1ccccc1CN1C(=O)c2ccccc2[C@@H](C(=O)NCc2ccccc2)[C@@H]1c1ccc(CO)cc1
composite z-score [1]: 0.841
z-score [2]: -1.01
composite z-score [3]: 0.0458
composite z-score [4]: -0.473
composite z-score [5]: -0.181
composite z-score [6]: -0.124
composite z-score [7]: -0.374
composite z-score [8]: -0.416
composite z-score [9]: 0.404
composite z-score [10]: 1.78

O=C(O)[C@H]1C[C@H]2C(=O)N3CCC[C@H]3C(=O)N2[C@H]1c1ccc(O)cc1
composite z-score [1]: -0.124
z-score [2]: 0.253
composite z-score [3]: -2.21
composite z-score [4]: -0.342
composite z-score [5]: 0.123
composite z-score [6]: -0.202
composite z-score [7]: -0.348
composite z-score [8]: -0.216
composite z-score [9]: 0.319
composite z-score [10]: -1.55

CN(C)CCCCNC(=O)[C@@H]1C[C@@H]2C(=O)N[C@@H](CCCCN)C(=O)N2[C@@H]1c1ccc(O)cc1
composite z-score [1]: 0.0215
z-score [2]: -1.04
composite z-score [3]: 0.886
composite z-score [4]: 1.53
composite z-score [5]: -0.288
composite z-score [6]: 0.0725
composite z-score [7]: 0.213
composite z-score [8]: 0.654
composite z-score [9]: 0.677
composite z-score [10]: 1.36

CC(C)NC(=O)[C@@]1(Cc2ccccc2I)c2ccccc2C(=O)N(Cc2ccccc2Cl)[C@H]1c1ccc(CO)cc1
composite z-score [1]: 1.37
z-score [2]: -1.97
composite z-score [3]: 0.45
composite z-score [4]: 0.789
composite z-score [5]: -0.129
composite z-score [6]: 0.0077
composite z-score [7]: 0.0062
composite z-score [8]: 0.0139
composite z-score [9]: 0.795
composite z-score [10]: 1.28

COCCOC(=O)N1C(=O)[C@@]2(c3cc(C#CCCO)ccc31)[C@H](c1ccc(OCCO)cc1)N1[C@H](c3ccccc3)[C@H](c3ccccc3)OC(=O)[C@H]1[C@@H]2C(N)=O
composite z-score [1]: 1.44
z-score [2]: -1.13
composite z-score [3]: 0.606
composite z-score [4]: 0.852
composite z-score [5]: 0.278
composite z-score [6]: 0.0136
composite z-score [7]: 0.171
composite z-score [8]: 0.226
composite z-score [9]: 0.918
composite z-score [10]: 0.338

CCOC(=O)C[C@H]1[C@H](OC(=O)c2cc3ccccc3oc2=O)[C@@H](NC(=O)CC(C)C)c2cc(OCCCO)ccc2N1C(=O)c1ccccc1
composite z-score [1]: 0.886
z-score [2]: 0.186
composite z-score [3]: 0.371
composite z-score [4]: -0.299
composite z-score [5]: -0.543
composite z-score [6]: 0.0317
composite z-score [7]: -0.0011
composite z-score [8]: 0.819
composite z-score [9]: 0.124
composite z-score [10]: 1.06

COc1ccc(CCNC(=O)[C@@]2(C)c3ccccc3C(=O)N(c3ccc(C)cn3)[C@H]2c2ccc(CO)cc2)cc1
composite z-score [1]: -0.992
z-score [2]: -0.583
composite z-score [3]: -0.839
composite z-score [4]: -0.4
composite z-score [5]: -0.141
composite z-score [6]: -0.096
composite z-score [7]: 1.9
composite z-score [8]: -0.118
composite z-score [9]: 0.56
composite z-score [10]: -0.438

CCN(CC)c1ccc(N2CC=CC34O[C@@H]5/C=C\CCC(C)OC(=O)C5[C@H]3C(=O)N(CCCCCO)[C@@H]4C2=O)cc1 (stereo not given in full)
composite z-score [1]: -2.06
z-score [2]: 0.008
composite z-score [3]: -1.5
composite z-score [4]: -0.407
composite z-score [5]: 0.381
composite z-score [6]: -0.0346
composite z-score [7]: -0.253
composite z-score [8]: -0.234
composite z-score [9]: -1.59
composite z-score [10]: -0.324

CC(C)Cc1ccc(CN2CC[C@@H](N)C2)cc1
composite z-score [1]: -2.06
z-score [2]: -4.41
composite z-score [3]: -0.669
composite z-score [4]: -0.387
composite z-score [5]: 0.36
composite z-score [6]: -0.274
composite z-score [7]: -0.147
composite z-score [8]: 0.023
composite z-score [9]: -1.24
composite z-score [10]: -0.118

COCCOC(=O)N1C(=O)[C@@]2(c3cc(C#CC4(O)CCCCCC4)ccc31)[C@H](C(=O)Nc1nc3ccccc3s1)[C@H]1C(=O)O[C@H](c3ccccc3)[C@H](c3ccccc3)N1[C@@H]2c1ccc(OCCO)cc1
composite z-score [1]: 1.31
z-score [2]: -2.33
composite z-score [3]: 0.726
composite z-score [4]: 0.693
composite z-score [5]: -0.271
composite z-score [6]: -0.169
composite z-score [7]: 0.138
composite z-score [8]: 0.0824
composite z-score [9]: -0.105
composite z-score [10]: 1.21

O=c1cccc(-c2ccccc2Cl)o1
composite z-score [1]: 0.201
z-score [2]: -0.143
composite z-score [3]: -0.12
composite z-score [4]: -0.559
composite z-score [5]: -0.503
composite z-score [6]: -0.124
composite z-score [7]: 0.0952
composite z-score [8]: -0.593
composite z-score [9]: 0.21
composite z-score [10]: -0.183

COC(=O)[C@@]1(Cc2ccccc2)[C@H]2c3cc(C(=O)N(C)C)n(CCc4c[nH]c5ccc(O)cc45)c3C[C@H]2CN1C(=O)c1ccccc1
composite z-score [1]: 1.32
z-score [2]: -2.07
composite z-score [3]: -0.119
composite z-score [4]: 1.2
composite z-score [5]: 0.0493
composite z-score [6]: 0.0031
composite z-score [7]: -0.0146
composite z-score [8]: 0.843
composite z-score [9]: 1.48
composite z-score [10]: 0.194
